Test results from the supplement of paper PMC11732987, “Enantioselective OTUD7B fragment discovery through chemoproteomics screening and high-throughput optimisation” (Communications Chemistry, 2025).

Key:
Experiment in all cases: log2 ratio of Biotin-Ahx-Ub-VS probe labelling (fragment/DMSO); higher = less target engagement (more negative = stronger competition), active = hit call of the paper (q ≤ 0.05, log2 ratio ≤ -1)
Conditions in all cases: compound concentration: 200 uM; treatment time: 3 h
[1] = target: USP9X (UniProt Q93008)
Method in brief: (§1)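 HEK293T lysate (495 µg per sample, in Tris/CHAPS/IGEPAL buffer with protease inhibitors) was treated in triplicate with fragment at 200 µM or with DMSO for 3 h. It was then treated with Biotin-Ahx-Ub-VS (0.5 µM final) for 1 h. Labelled DUBs were NeutrAvidin-enriched, digested with LysC and trypsin, and run by diaPASEF LC-MS/MS. Spectronaut label-free quantities were global-median-normalised. Values are average log2 ratios fragment/DMSO by unpaired t-test, using proteins with ≥2 unique peptides.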

[2] = target: UniProt O00487
Method in brief: as §1

[3] = target: UniProt O00507
Method in brief: as §1

[4] = target: UniProt P51784
Method in brief: as §1

[5] = target: T1, UniProt Q5T2D3
T1 sequence (whole entry): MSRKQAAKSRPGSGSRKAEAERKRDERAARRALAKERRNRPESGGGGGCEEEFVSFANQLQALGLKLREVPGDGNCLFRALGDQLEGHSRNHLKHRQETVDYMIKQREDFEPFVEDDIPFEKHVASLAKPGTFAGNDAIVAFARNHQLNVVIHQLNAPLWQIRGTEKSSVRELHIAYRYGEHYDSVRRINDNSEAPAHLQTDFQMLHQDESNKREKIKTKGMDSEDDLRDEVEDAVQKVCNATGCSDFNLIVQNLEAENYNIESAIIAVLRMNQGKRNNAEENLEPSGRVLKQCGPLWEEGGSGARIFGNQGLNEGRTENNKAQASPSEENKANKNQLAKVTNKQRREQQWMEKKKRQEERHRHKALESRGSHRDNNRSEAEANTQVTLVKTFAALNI
Method in brief: as §1

[6] = target: T2, UniProt Q8TE49
T2 sequence (whole entry): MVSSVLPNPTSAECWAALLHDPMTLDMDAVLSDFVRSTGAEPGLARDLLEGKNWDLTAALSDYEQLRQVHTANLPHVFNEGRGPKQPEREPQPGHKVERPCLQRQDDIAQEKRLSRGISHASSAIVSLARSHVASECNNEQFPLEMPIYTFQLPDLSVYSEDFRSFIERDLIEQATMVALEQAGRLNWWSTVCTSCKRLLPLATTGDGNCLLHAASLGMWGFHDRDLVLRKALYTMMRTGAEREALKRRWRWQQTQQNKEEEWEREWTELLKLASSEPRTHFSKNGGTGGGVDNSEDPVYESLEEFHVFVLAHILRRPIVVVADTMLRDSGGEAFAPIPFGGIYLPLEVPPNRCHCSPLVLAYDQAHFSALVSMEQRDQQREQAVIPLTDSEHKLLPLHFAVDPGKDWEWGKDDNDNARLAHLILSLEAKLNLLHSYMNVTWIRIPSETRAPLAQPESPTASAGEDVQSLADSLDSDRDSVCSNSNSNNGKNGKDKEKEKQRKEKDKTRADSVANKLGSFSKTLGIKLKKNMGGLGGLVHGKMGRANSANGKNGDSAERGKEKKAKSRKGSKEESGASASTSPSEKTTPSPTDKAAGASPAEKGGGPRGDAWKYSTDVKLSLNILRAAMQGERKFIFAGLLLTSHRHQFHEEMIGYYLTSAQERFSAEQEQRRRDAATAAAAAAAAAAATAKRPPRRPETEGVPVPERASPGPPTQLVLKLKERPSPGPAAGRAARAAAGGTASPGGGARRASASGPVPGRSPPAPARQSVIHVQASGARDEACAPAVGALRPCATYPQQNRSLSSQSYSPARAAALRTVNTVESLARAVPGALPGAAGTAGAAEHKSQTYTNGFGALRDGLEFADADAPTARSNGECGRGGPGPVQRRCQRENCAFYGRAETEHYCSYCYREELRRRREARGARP
Method in brief: as §1

[7] = target: T3, UniProt Q9P2H5
T3 sequence (whole entry): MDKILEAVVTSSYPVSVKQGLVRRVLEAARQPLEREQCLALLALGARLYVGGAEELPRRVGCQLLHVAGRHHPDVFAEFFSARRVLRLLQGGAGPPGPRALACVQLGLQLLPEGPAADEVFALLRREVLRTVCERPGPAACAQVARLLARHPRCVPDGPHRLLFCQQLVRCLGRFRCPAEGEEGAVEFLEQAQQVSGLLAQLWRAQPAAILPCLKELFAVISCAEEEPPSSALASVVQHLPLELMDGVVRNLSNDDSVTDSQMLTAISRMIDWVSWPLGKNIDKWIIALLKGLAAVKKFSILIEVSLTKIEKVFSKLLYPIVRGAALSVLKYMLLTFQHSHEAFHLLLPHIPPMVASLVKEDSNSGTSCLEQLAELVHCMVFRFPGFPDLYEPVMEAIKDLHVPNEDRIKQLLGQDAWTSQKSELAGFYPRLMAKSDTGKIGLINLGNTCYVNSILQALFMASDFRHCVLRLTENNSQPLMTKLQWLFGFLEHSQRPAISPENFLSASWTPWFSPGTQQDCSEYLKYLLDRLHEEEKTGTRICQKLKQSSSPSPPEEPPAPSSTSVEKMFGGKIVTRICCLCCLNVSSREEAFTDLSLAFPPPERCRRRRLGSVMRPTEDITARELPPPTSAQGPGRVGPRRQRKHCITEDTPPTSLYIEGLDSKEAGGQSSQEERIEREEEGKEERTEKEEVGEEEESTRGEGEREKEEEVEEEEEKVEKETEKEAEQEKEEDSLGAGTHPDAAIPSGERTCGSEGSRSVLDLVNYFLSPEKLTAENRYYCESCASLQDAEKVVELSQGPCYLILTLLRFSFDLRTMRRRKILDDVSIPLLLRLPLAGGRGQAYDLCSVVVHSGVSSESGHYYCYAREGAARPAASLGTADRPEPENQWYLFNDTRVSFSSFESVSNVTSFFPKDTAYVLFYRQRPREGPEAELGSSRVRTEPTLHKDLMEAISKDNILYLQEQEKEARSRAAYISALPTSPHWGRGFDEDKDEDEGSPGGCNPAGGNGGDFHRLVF
Method in brief: as §1

[8] = target: T4, UniProt Q9UGI0
T4 sequence (whole entry): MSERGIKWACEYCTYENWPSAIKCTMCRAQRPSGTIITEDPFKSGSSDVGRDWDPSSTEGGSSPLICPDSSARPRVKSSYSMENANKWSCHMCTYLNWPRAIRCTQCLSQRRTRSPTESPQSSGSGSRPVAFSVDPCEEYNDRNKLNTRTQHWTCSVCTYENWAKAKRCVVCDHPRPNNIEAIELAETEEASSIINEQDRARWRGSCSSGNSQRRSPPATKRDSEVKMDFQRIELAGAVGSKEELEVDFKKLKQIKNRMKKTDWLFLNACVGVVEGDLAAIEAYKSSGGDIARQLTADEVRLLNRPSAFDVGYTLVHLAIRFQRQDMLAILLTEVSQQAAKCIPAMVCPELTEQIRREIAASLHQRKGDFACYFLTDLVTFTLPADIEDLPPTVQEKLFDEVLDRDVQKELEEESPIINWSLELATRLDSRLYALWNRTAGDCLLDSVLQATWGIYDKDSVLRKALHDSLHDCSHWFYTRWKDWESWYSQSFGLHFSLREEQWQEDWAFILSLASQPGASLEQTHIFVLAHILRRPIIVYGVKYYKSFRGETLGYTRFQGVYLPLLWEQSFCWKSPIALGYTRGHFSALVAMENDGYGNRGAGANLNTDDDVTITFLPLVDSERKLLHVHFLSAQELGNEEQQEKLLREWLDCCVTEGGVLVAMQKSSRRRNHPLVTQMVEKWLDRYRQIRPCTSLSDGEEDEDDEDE
Method in brief: as §1

[9] = target: T5, YOD1 (UniProt Q5VVQ6)
T5 sequence (whole entry): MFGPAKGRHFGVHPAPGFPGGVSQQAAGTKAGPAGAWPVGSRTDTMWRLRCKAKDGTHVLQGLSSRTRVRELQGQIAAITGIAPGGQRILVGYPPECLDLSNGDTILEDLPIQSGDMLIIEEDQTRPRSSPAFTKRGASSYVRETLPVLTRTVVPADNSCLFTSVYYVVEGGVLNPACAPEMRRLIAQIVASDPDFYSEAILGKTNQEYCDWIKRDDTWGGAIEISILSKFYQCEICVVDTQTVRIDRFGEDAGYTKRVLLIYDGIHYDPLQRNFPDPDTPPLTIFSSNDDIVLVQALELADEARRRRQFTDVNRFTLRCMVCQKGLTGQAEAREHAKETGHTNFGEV
Method in brief: as §1

Measured: log2 ratio of Biotin-Ahx-Ub-VS probe labelling

UniProt O00507, sequence (O00507 whole entry): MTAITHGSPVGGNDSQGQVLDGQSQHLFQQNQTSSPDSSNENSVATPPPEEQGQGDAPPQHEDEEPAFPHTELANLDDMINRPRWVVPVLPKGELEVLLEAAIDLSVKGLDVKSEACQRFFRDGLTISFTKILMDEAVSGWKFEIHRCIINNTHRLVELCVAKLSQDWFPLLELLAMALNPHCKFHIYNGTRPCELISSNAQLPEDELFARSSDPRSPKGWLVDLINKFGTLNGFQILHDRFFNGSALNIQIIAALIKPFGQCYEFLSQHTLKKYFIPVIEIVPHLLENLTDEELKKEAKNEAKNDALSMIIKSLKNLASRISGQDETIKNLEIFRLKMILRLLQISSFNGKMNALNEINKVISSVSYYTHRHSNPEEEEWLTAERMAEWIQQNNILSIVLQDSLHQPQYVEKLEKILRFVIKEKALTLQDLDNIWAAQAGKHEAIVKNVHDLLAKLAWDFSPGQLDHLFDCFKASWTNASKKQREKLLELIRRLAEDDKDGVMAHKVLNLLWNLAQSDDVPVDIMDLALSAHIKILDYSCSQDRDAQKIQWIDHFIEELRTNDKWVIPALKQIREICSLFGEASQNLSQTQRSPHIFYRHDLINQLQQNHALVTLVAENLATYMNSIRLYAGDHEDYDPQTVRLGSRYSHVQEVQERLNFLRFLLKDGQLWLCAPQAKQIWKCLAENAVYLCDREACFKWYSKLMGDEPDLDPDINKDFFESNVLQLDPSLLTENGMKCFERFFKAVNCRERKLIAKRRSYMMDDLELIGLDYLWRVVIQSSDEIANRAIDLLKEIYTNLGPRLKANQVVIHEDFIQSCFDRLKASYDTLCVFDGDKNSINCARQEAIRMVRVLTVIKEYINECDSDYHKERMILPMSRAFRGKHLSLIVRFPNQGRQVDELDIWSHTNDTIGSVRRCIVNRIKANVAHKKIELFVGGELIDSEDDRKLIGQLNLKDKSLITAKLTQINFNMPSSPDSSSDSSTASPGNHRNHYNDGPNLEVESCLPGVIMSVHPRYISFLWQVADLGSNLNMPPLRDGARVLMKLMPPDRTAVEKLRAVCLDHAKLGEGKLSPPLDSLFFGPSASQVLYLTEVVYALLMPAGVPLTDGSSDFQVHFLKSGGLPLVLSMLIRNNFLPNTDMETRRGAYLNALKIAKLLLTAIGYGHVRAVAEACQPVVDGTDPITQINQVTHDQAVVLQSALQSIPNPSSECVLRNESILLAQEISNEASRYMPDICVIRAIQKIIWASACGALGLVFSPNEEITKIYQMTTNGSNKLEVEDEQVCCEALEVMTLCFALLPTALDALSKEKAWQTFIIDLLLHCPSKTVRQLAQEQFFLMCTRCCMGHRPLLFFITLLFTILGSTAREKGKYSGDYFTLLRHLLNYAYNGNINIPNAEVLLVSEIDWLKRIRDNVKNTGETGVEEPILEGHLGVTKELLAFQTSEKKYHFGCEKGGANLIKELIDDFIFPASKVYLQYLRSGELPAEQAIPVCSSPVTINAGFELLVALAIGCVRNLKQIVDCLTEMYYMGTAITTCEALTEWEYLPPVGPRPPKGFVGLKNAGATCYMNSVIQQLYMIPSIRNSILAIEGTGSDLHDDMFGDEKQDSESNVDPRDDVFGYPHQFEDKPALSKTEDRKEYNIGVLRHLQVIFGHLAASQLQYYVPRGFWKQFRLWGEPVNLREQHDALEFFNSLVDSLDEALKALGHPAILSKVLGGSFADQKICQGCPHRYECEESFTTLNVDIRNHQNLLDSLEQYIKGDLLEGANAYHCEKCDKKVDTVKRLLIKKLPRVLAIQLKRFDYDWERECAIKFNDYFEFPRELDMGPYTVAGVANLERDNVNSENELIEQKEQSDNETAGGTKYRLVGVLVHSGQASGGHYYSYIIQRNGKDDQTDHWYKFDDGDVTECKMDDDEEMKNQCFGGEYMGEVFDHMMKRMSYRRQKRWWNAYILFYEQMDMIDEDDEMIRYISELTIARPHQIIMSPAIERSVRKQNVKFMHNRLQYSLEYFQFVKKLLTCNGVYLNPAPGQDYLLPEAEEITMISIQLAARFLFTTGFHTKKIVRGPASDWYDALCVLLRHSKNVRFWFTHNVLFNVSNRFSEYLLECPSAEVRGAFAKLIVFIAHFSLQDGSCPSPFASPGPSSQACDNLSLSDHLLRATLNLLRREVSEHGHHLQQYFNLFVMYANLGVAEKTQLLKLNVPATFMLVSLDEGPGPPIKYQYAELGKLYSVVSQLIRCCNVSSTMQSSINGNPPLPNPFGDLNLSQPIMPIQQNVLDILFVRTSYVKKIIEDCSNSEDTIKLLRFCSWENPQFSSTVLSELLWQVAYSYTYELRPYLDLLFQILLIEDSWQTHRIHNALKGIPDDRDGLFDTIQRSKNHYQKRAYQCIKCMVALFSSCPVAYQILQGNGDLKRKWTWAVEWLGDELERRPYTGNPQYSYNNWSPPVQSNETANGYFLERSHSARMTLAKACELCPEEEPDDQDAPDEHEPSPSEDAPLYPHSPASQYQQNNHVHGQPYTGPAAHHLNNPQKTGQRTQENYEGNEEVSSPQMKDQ
UniProt O00487, sequence (O00487 whole entry): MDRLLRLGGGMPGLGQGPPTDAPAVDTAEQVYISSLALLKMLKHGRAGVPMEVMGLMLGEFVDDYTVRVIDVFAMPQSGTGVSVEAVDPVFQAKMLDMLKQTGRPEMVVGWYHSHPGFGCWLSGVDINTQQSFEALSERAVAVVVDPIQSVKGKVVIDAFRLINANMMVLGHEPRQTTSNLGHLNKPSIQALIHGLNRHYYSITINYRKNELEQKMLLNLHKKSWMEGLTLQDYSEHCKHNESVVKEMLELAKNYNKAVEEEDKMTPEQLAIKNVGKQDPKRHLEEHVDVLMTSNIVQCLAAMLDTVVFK
UniProt P51784, sequence (P51784 whole entry): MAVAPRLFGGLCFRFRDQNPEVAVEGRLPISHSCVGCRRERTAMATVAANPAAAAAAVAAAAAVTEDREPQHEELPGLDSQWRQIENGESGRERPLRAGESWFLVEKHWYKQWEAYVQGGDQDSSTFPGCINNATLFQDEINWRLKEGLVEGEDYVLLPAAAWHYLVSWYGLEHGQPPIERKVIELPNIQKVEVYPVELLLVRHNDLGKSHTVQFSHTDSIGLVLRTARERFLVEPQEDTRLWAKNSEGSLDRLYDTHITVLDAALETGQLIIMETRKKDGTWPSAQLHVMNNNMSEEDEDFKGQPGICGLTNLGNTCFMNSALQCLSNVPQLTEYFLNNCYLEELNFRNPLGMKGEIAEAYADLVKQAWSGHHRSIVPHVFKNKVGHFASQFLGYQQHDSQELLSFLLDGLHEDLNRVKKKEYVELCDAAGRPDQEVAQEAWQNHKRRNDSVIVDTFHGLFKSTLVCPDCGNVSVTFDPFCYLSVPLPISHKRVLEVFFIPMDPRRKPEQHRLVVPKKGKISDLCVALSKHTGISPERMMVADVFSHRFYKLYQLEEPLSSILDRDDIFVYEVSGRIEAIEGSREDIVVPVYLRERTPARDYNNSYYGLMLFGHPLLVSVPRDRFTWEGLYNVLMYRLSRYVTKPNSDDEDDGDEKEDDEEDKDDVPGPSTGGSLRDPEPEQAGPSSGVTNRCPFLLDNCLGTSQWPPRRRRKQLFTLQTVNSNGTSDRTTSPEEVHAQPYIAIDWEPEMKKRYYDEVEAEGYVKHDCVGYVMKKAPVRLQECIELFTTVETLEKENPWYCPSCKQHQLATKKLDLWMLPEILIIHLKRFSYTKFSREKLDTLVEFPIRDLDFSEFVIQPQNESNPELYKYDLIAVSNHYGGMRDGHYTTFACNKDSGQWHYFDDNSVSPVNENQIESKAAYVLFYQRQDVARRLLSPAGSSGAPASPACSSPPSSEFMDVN

O=C(CCl)NCc1ccc(N2CCOCC2)c(F)c1
inactive: [1] -0.078 | [2] 0.0665 | [3] 0.631 | [4] 0.16 | [5] -0.134 | [6] -0.275 | [7] -0.291 | [8] -0.051 | [9] 0.276
